AmpC inh detg: AmpC beta-lactamase inhibition with detergent present; AID 485294; hit rate 0.041% among 370,000; Potency, µM (series often up to 114 µM), for the others: at the highest dose activity change, negative = inhibition, actives largely listed as inhibitors; AmpC hydrolysis of nitrocefin, absorbance 480 nm, 0.01% Triton; P00811;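 also: potency is read from the fitted curve at half-maximal effect; 0% = no-compound wells and -100% = no-enzyme wells; nearly all actives have a fitted effect of over 25% in size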
Target sequence (P00811 whole entry, looked up): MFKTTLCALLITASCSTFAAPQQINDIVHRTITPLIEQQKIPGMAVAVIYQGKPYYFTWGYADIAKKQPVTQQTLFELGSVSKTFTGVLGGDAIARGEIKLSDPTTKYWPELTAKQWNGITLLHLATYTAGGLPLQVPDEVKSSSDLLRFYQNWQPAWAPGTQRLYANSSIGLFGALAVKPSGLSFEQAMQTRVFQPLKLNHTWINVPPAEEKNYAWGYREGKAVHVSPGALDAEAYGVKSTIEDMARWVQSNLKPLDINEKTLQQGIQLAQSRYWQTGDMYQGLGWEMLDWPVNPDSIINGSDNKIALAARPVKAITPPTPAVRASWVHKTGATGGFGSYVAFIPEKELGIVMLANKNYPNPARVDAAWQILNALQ
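20 mM phosphate pH 7.0 + 0.01% (detergent screen) or 0.0001% Triton X-100; 5.3 nM AmpC reagent; cpd preinc 15 min RT; nitrocefin (800 uM stock) to start; A480 q20 s × 4 min; Activity was normalised to no-enzyme and no-compound control wells.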
HCV inh: HCV inhibition; Potency, µM (highest dose often 41.8 µM), inactives show top-dose activity change, negative = inhibition, most hits filed as inhibitors; AID 651820; hit rate 3.4% among 340,000; Huh7.5.1 HCVcc-Cre infection, luciferase reporter, 44 h; also: potency is read from the fitted curve at half-maximal effect
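HCVcc-Cre virus at an moi near 0.5 was added right after compound to cells cultured 4 h from seeding (1,000 cells/well). Luciferase activity was determined 44 h later, 15 min after substrate addition at RT.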
AmpC no deterg: AmpC beta-lactamase inhibition without detergent | Potency, µM (series often up to 57.1 µM), for the others: at the top dose activity change, negative = inhibition, actives largely listed as inhibitors | hit rate 0.52% among 330,000 | AID 485341 | AmpC nitrocefin hydrolysis, absorbance 480 nm, 0.0001% Triton | P00811;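 also: potency is read from the fitted curve at half-maximal effect; plate controls were no compound for no effect and no enzyme for full effect; nearly all actives have a fitted effect of over 20% in size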
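20 mM phosphate pH 7.0 + 0.01% (detergent screen) or 0.0001% Triton X-100; 5.3 nM AmpC reagent; cpd preinc 15 min RT; nitrocefin (800 uM stock) to start; A480 q20 s × 4 min; Activity was normalised to no-enzyme and no-compound control wells.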
FMDV antiviral: antivirals against foot and mouth disease virus; AID 1159524; hit rate 1.2% among 410,000; FMDV antiviral cell-based qHTS; Potency, µM (series often up to 57.9 µM), without a hit: at the highest dose activity change, negative = inhibition, usual class: inhibitors; calls by dose curve; tested in HEK293T cells; also: read-out not given here; potency is read from the fitted curve at half-maximal effect; nearly all actives have a fitted effect of over 45% in size
HCMV inh: blocks human cytomegalovirus replication. hit rate 4.5% among 410,000. HFF cells, HCMV-luciferase reporter, 72 h; stronger effect = lower value. AID 1259415. activity change, negative = inhibition, % at 57.5 µM; in the data active = activity change below about -60%; inconclusive = no clear call, values can overlap the other calls; inactive = above about -39%
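Two compound doses tested in HFFs infected with HCMV-luciferase, MOI 1 PFU/cell, 72 h at 37C. Lysate luminescence read with OneGlo; data normalized against buffer-only and 10uM Salinomycin inhibitor controls.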
The depositor's hits bear a star; ? = inconclusive; / = no result given; + = active, no number; ! = not active in a repeat; [ ] = another dose, or the depositor's remark. Most compounds without a hit are left out; they make up all but 7.3% or so of the library. Unless noted, calls follow the shape of the dose curve; as a rule, active = well fitted curve in the direction sought with a large enough effect; inconclusive = small, poorly fitted or top-dose-only effect, or another doubt; inactive = no such curve, though single readings can be large; an effect the other way counts as inactive or inconclusive. Unless noted, % is scaled to controls: 0 for no effect and ±100 for the full control effect.

SMILES	AmpC inh detg	HCV inh	AmpC no deterg	FMDV antiviral	HCMV inh
COc1ccc(N=Cc2c(O)n(-c3cccc(C)n3)c(=O)c3ccccc23)cc1	-9%	-20%	135%	?	-39
O=C(CSc1cn(CCNC(=O)c2ccc3ccccc3c2)c2ccccc12)NCc1ccco1	?	?	121%	?	-68*
C=CCc1cccc2cc(-c3nc4ccc(C(=O)O)cc4[nH]3)c(=O)oc12	13%	/	/	16µM*	57
CCOc1ccc(NC(=O)CN(C)C(=O)c2ccc3[nH]c4c(c3c2)CC(C)CC4)cc1OCC (stereo unspecified)	?	0.56µM*	?	9%	/
COc1ccccc1NC(=O)CC1Nc2ccccc2NC1=O (stereo unspecified)	?	10µM*	-2%	-6%	72
O=C(c1ccc(C(F)(F)F)cc1)C1CCCN(Cc2ccncc2)C1 (stereo unspecified)	-7%	6.3µM*	46%	?	?
COc1cc(N)c(Cl)cc1C(=O)OCC(=O)Nc1ccc(N2CCOCC2)cc1	/	-14%	-13%	-28%	15
COc1ccc(CNn2c(-c3cccs3)nc3ccccc3c2=O)cc1OC	-11%	?	132%	?	-70*
COCCNCC(O)CON=C1c2ccccc2-c2ccccc21 (stereo unspecified)	?	-10%	32%	-15%	-2
CCCCN1CC(=O)N2[C@H]3c4ccc(OC)cc4OC[C@@H]3[C@H](c3ccccc3)[C@]2(C)C1=O	3%	?	97%	-19%	18
Cc1csc(=O)n1CCC(=O)OC(C)C(=O)NCc1ccccc1 (stereo unspecified)	/	5%	-9%	-7%	6
COc1cccc(-n2c(=O)c3sc4ccccc4c3n(CC(=O)Nc3ccc(F)cc3F)c2=O)c1	12%	/	/	1%	-70*
CN(C)c1ccc(C=Nc2ccc(N(C)C)cc2)cc1	?	-4%	-17%	27%	-72*
COc1ccc(N2CCOCC2)c(NC(=O)c2ccc(Br)o2)c1	-10%	/	21%	?	-81*
Cn1c(CN2CCN(S(C)(=O)=O)CC2)nc2cc([N+](=O)[O-])ccc21	-8%	-17%	-12%	-16%	-101*
O=C(NN=C1CCCCCC1)c1cc2ccccc2cc1O	2%	7%	-48%	0%	50
COc1ccc(C(=O)CSc2nc3ccccc3n2CC(=O)c2ccccc2)cc1	-2%	?	39%	/	-66*
COc1ccc(OC)c(NC(=O)COC(=O)CCc2nc3ccccc3c(=O)[nH]2)c1	/	1%	-28%	6%	-1
Cc1nc2sccn2c1CN1CCOc2ccc(CN3CCN(c4ccc(F)cc4)CC3)cc2C1	/	/	/	8.9µM*	/
Cc1cc(C)cc(NC(=O)CSc2oc(-c3ccco3)nc2S(=O)(=O)c2ccc(Cl)cc2)c1	-8%	/	/	-1%	-62*
CCCn1c(-c2cccc(Br)c2)nc2ccccc21	-5%	/	/	-12%	3
Cc1cccc(-c2nnc(SCc3nc4ccccc4[nH]3)n2Cc2ccco2)c1	4%	?	-6%	-27%	-61*
Cc1cc(OCc2cc(C(=O)N(C)CCOc3ccccc3)no2)cc(C)c1Cl	-7%	?	22%	-13%	-3
O=[N+]([O-])c1cccc(-n2nncc2-c2ccccc2)c1	-9%	6%	-15%	-14%	5
CCOc1cc(-c2cc(-c3ccc(C)cc3)nc(N)c2C#N)ccc1O	0%	25µM*	-28%	?	13
SMILES	AmpC inh detg	HCV inh	AmpC no deterg	FMDV antiviral	HCMV inh
COc1ccc(CCNC(=O)c2cccc(NS(=O)(=O)c3ccccc3F)c2)cc1OC	0%	-8%	?	12%	12
COc1ccc(CCNC(=O)C2CCC(=O)N(C3CCCCCC3)C2)cc1 (stereo unspecified)	-1%	7%	55%	-3%	-15
CN1Cc2c(N3CCOCC3)nc3sc(C(=O)c4ccc(Br)cc4)c(N)c3c2CC1(C)C	3%	-86%	164%	-1%	-95*
CC(C)(C)C1CCC(C(=O)OCC(=O)Nc2ccc3[nH]c(=O)[nH]c3c2)CC1 (stereo unspecified)	-2%	19%	-37%	-21%	-72*
COc1cccc(-c2csc(NC(=O)Nc3ccccc3)n2)c1	3%	11µM*	-38%	25µM*	?
COc1ccc(-c2cc3nc(C)c(CCC(=O)N4CCN(c5ccc(F)cc5)CC4)c(C)n3n2)c(OC)c1	23%	/	/	0%	6
CC[C@H]1c2[nH]c3ccccc3c2C[C@H]2C(=O)N(c3ccc(F)cc3)C(=O)N21	-6%	?	-7%	?	-7
CCc1ccc(/C=N/NC(=O)c2ccccn2)cc1	0%	-18%	-6%	13µM*	-2
Cc1nc2ccc(C(=O)N(C)Cc3ccccc3)cn2c1N(C)C(=O)CCc1ccccc1	/	/	/	22%	-15
CC(/C=N/NC(=O)c1cc(-c2ccccc2)nc2ccccc12)=C\c1ccco1	-18%	-24%	-29%	0%	-24
CCOc1ccccc1C(=O)Nc1nnc(SCC(=O)N2CCOCC2)s1	0%	-19%	138%	1%	?
CCc1csc(CNC(=O)C2CCC(=O)N(Cc3cccc(OC)c3)C2)n1 (stereo unspecified)	/	/	/	-9%	4
COc1ccc(N2CCN(c3ncnc4c3cnn4C)CC2)cc1	2%	/	/	?	-61*
Cc1ccnc(N2C(=O)c3cccc4c([N+](=O)[O-])ccc(c34)C2=O)c1	3%	11µM*	-15%	?	58
Fc1ccc(N2CCN(c3ncnc4c3nc3n4CCCCC3)CC2)cc1	-2%	/	/	25µM*	-24
Cc1ccc(/C=C2\C(=O)NC(=S)N(c3ccc(F)cc3)C2=O)o1	-2%	6%	-36%	32µM*	-10
COc1ccc2c(c1)-c1nc(-n3ncc(C(=O)N(C)C(C)c4ccon4)c3C3CC3)ncc1CC2 (stereo unspecified)	/	/	/	-75%	/
Cc1ccc(-n2cccc2C(=S)N=P(N(C)C)(N(C)C)N(C)C)cc1	-18%	?	40%	?	-80*
O=C(Nc1ccc2oc(=O)ccc2c1)c1ccc(-c2ccc(Cl)cc2)o1	-10%	12%	-11%	-15%	-8
CC(=O)NC(c1ccc(Cl)cc1)c1ccc2cccnc2c1O (stereo unspecified)	/	4.5µM*	/	-8%	-99*
CCCc1c(-c2cccc(Cl)c2)ncn1Cc1ccccc1OC	/	/	/	?	-23
Cc1ccc(-c2nc(CS(=O)CC(=O)N3CCN(c4ccccc4)CC3)c(C)o2)cc1 (stereo unspecified)	7%	?	149%	4%	?
CCOc1ccccc1C(=O)NCCCN1CCN(CCCNC(=O)c2ccccc2OCC)CC1	-3%	10µM*!	81%	6%	6
COc1ccc(-c2ccnc(-c3ccc(OCCCF)cc3)n2)cc1	10%	?	?	-11%	-12
CCN(CC)C(=O)[C@H]1C[C@H](CC(=O)NCCCN(C)C)C(=O)N2CCc3c([nH]c4cc(-c5ccco5)ccc34)[C@]12C	/	?	206%	-6%	-14
CN1OC[C@@H]2CN[C@H](c3ccc(-c4cc5ccccc5o4)cc3)C[C@@H]21	/	/	/	0.35µM*	/
CCCCC(=O)N(C)c1c(CC)nc2c(OCCOC)cccn12	/	/	/	-7%	21
O=C(N/N=C/c1ccc([N+](=O)[O-])o1)c1cc2c(ccc3ccccc32)o1	-1%	?	-20%	2%	-72*
